Where “and” joins values, the source holds several entries; their conditions need not be identical. Equal entries are not always repeated.

For orientation: inhibition means the drop in the measured response relative to a control, in per cent.

This assay has as its target Glucose transporter (Leishmania mexicana) (UniProt O61059). Kind of assay: ST_JUDE_LEISH: Cytotoxicity at 2uM final concentration against transgenic Leishmania Mexicana promastigotes LmGT2 that are glucose transport deficient and complemented with the L. Mexicana glucose transporter 2. Activity is measured by DNA content using SYBR green in vitro. Format: functional.
As for `CCC1(C)N=C(N)N=C(N)N1c1ccc(Cl)cc1` (stereo not given), the inhibition was 2.79%.

As for `CN1CC=C(c2c[nH]c3ccc(Sc4ccccc4)cc23)CC1`, the inhibition stood at 3.42%.

For `CC(=O)Nc1ccc2[nH]cc(C3CCN(CC4CCC(NC(=O)/C=C/c5ccc(Cl)c(Cl)c5)CC4)CC3)c2c1` (stereo not given), the inhibition was 0.33% and -0.43%.

In the case of `COC(=O)c1ccc(CC(C)NCC(O)c2cccc(I)c2)cc1` (stereo not given), the inhibition amounted to 0.29%.

As for `Cc1cc2cc(CNCCc3ccccc3Br)ccc2nc1N`, the inhibition was 5.36%.

Consider `Cc1ccc(CC(C)NCC(O)c2cccc(C(F)(F)F)c2)cc1F` (stereo not given), for which the inhibition was determined as 5.67%.

With `COc1ccc(C=CC(=O)NC2CCC(CN3CCC(c4c[nH]c5ccccc45)CC3)CC2)cc1OC` (stereo not given), the inhibition was -1.08% and -3.42%.

As for `Cc1[nH]c2ccccc2c1C1=CCN(CC2CC2C(=O)c2ccccc2)CC1` (stereo not given), the inhibition is 8.4%.

`O=[N+]([O-])c1ccc(Oc2c(Cl)cc(S(=O)(=O)N3CCC(CN4CCC(c5c[nH]c6ccccc56)CC4)CC3)cc2Cl)c(Cl)c1`: the inhibition was 3.15%.

For `O=C(/C=C/c1cc(C(F)(F)F)ccc1F)NC1CCC(CN2CCC(c3c[nH]c4ccccc34)CC2)CC1` (stereo not given), the inhibition worked out at 6.74%.

In the case of `O=C(C=Cc1ccc(F)c(Br)c1)NC1CCC(CN2CCC(c3c[nH]c4ccccc34)CC2)CC1` (stereo not given), the inhibition is -1.48% and 3.84%.

For `O=C(NC1CCC(CN2CCC(c3c[nH]c4ccccc34)CC2)CC1)[C@H]1Cc2ccccc2CN1` (stereo not given in full), the inhibition amounted to 4.44%.

Consider `COCC(=O)N(Cc1cccc(-c2ccc(CNCCc3ccccc3)cc2)c1)C1CCN(Cc2ccccc2)CC1`, for which the inhibition was found to be 2.98%.

On to `CCN(CC)CCN1C(=O)C(O)(c2ccccc2Cl)c2c1cc(C#N)cc2C(F)(F)F` (stereo not given), for which the inhibition was determined as 4.08%.

With `CCCc1cc([C@@H](O)[C@@H]2C[C@@H]3CCN2C[C@@H]3CC)c2ccccc2n1`, the inhibition was 0.11%.

For the molecule `C=Cc1cc(OC)c2c(c1)c(=O)oc1c2cc(OC)c2c(O)ccc([C@H]3O[C@H]([C@H](C)O)[C@H](O)[C@H]3O)c21`, the inhibition was determined as 8.58%.

Consider `CC[C@H]1CN2CC[C@H]1C[C@H]2[C@H](O)c1ccnc2ccc(O)cc12`, for which the inhibition came out at 1.04%.

Regarding `O=C(NC1CCN(CC2(c3ccc(Cl)cc3)CCC2)CC1)c1cc[nH]n1`, the inhibition is -1.02%.

As for `CCC1(C)CC(CCNCc2ccccc2O)(c2ccc(F)cc2)CCO1` (stereo not given), the inhibition is -0.21%.

With `CC(Cc1ccc(OCCCCOc2ccccc2)cc1)NCCc1ccccc1Cl` (stereo not given), the inhibition amounted to 7.82%.

Turning to `N#Cc1ccc(N(CC(=O)NCCc2ccccc2)CC2CC2)c2ccccc12`, the inhibition was 0.87%.

On to `CCc1ccc(CN2CCC(CN(C(=O)c3ccccc3)c3ccc(Cl)cc3)CC2)cc1`, for which the inhibition worked out at 5.04%.

On to `CC(C)CNCc1cccc(-c2ccc(CN(C(=O)Nc3ccccc3)C3CCN(Cc4ccccc4)CC3)cc2)c1`, for which the inhibition was found to be 2.04%.

Turning to `CCN(CC)CCOC(=O)C(OC)(c1ccccc1)c1ccccc1`, the inhibition came to 1.83%.

For `Cc1cc(-c2ncc[nH]2)ccc1-c1ccc(C(=O)N2CCc3cc4c(cc32)C2(CCN(C)CC2)CO4)cc1`, the inhibition was -0.2%.

`O=C(/C=C/c1ccc(Cl)cc1)NC1CCC(CN2CCC(c3c[nH]c4ccccc34)CC2)CC1` (stereo not given): the inhibition was -1.22% and 2.14%.

As to `COC(=O)CN(C(=O)/C=C/c1ccc(Cl)c(Cl)c1)C1CCC(CN2CCC(c3c[nH]c4ccccc34)CC2)CC1` (stereo not given), the inhibition was 2.24%.

Turning to `CCCCCCCc1cc(O)c2c(c1)OC(C)(C)c1ccncc1-2`, the inhibition was determined as 1.72%.

With `S=C(NCCc1ccc(Cl)cc1)NC1CCC(CN2CCC(c3c[nH]c4ccccc34)CC2)CC1` (stereo not given), the inhibition is -2.05% and -1.85%.

`COc1ccc(CN2CCN(CCOC(c3ccccc3)c3ccc(Cl)cc3)CC2)c(O)c1` (stereo not given): the inhibition was 6.46%.

`O=C(Nc1cc(C(F)(F)F)cc(C(F)(F)F)c1)NC1CCC(CN2CCC(c3c[nH]c4ccccc34)CC2)CC1` (stereo not given): the inhibition is -0.26% and 2.03%.

Regarding `O=C(/C=C/c1ccc(Cl)c(Cl)c1)NCCC1CCC(N2CCC(c3c[nH]c4ccccc34)CC2)CC1` (stereo not given), the inhibition worked out at 4.25%.

Consider `O=C(NC1CCC(CN2CCC(c3c[nH]c4ccccc34)CC2)CC1)c1cc2ccccc2o1` (stereo not given), for which the inhibition was -2.2%.

For the molecule `COc1coc(C(=O)NC2CCN(CC3(c4ccc(Cl)cc4)CCC3)CC2)c1OC`, the inhibition turned out to be 2.81%.

Regarding `O=C(Nc1cc(C(F)(F)F)cc(C(F)(F)F)c1)c1cc(Cl)ccc1O`, the inhibition worked out at 8.03%.

As for `O=C(NC1CCN(CCc2c[nH]c3ccc(F)cc23)CC1)c1ncc(-c2ccccc2)[nH]1`, the inhibition came out at 3.98%.

For `Cc1cc(NC(=O)[C@H](CC(C)C)Nc2ccc(C#N)c3ccccc23)ccc1F`, the inhibition was -0.16%.

Take `CC(=O)N(Cc1ccccc1-c1ccc(CNCCc2ccccc2)cc1)C1CCN(Cc2ccccc2)CC1`: the inhibition amounted to 1.25%.

With `COc1cccc(CC(C)NCC(O)c2cccc(Cl)c2)c1` (stereo not given), the inhibition worked out at 1.92%.

`O=C(/C=C/C=C/c1ccccc1)NC1CCC(CN2CCC(c3c[nH]c4ccccc34)CC2)CC1` (stereo not given): the inhibition turned out to be 2.81%.

The record behind these values is ChEMBL document CHEMBL3433997, “St. Jude Leishmania screening dataset” (2016).
